Laboratory results as given in ChEMBL document CHEMBL1157539, “Thousands of chemical starting points for antimalarial lead identification” (Nature, 2010).

Assays:
Type in all cases: functional
Plasmodium falciparum [1] = experiment: GSK_TCMDC: Inhibition of Plasmodium falciparum 3D7 in whole red blood cells, using parasite LDH activity as an index of growth. Test compounds present at 2uM
Plasmodium falciparum [2] = experiment: GSK_TCMDC: Inhibition of Plasmodium falciparum Dd2 in whole red blood cells, using parasite LDH activity as an index of growth. Test compounds present at 2uM
HepG2 = experiment: GSK_TCMDC: Percent inhibition of human HepG2 cell line. Test compounds present at 10uM.

Row | SMILES | Inhibition (Plasmodium falciparum [1]) [%] | Inhibition (Plasmodium falciparum [2]) [%] | Inhibition (HepG2) [%]
1 | CCN(CC)CCN(Cc1ccc(-c2ccc(C(F)(F)F)cc2)cc1)C(=O)Cn1c(CCc2cccc(C#N)c2)nc(=O)c2ccccc21.O=C(O)C(O)C(O)C(=O)O | 100 | 47 | 36
2 | OC(CNC1CCCCC1)Cn1c2ccccc2c2ccccc21 (stereo not drawn) | 97 | 92 | 11
3 | CCN(CC)CCCNc1c2ccccc2nc2ccccc12.Cl | 100 | 0 | 17
4 | Cn1cncc1C(=O)Nc1cccc(-c2ccc(-c3nc4cc(F)ccc4[nH]3)s2)c1 | 99 | 27 | 0
5 | COc1cc2nc(-c3ccc(Br)cc3)cc(N)c2cc1OC | 98 | 69 | 90
6 | COc1cc2nc(NCCc3ccccc3)nc(NCc3cnn(C)c3C)c2cc1OC | 99 | 94 | 13
7 | CC(C)c1ccc(NC(=O)c2ccc(C(=O)NC3CCN(CC4CCCCC4)CC3)cc2)cc1.O=C(O)C(F)(F)F | 98 | 5 | 34
8 | Br.N=c1n(CCN2CCCCC2)c2ccccc2n1CC(=O)c1cccc([N+](=O)[O-])c1 | 94 | 0 | 10
9 | COCCn1c(-c2cccc(Cl)c2)nn(-c2ccc([N+](=O)[O-])cc2Cl)c1=S | 100 | 99 | 2
10 | FC(F)(F)c1ccc2[nH]c(-c3cccc(-c4cccc(CNCC5CCCO5)c4)c3)nc2c1.O=C(O)C(F)(F)F (stereo not drawn) | 100 | 96 | 23
11 | CC(C)COc1ccc(Cl)cc1Cc1ccc(-c2nc3ccc(Br)cc3[nH]2)o1.Cl | 80 | 75 | 19
